High-throughput results as filed in PubChem BioAssay.
LGR2 inh: Drosophila LGR2 receptor signaling inhibition. HEK293 LGR2, CRE-luciferase, bursicon-stimulated, 4 h. AID 720647. inhibition, % at 9.99 µM. 380,000 compounds, 0.35% hits;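 active means drop in luminescence signal, shown as inhibition above about 50% in the replicate tests, limit read from the data, passing the limit was not always enough; inconclusive means probably only some replicates passing the limit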;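 further: agonist challenge used bursicon conditioned medium at about half maximal strength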
KKLEB tox: reduces viability of KKLEB cystic fibrosis airway cells | activity change (cytotoxicity), % at 5 µM | AID 602141 | KKLEB CF airway cells viability, ATPlite luminescence, overnight; active compounds read low; cells stimulated with P. aeruginosa culture filtrate | 360,000 compounds, 0.36% hits;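 active means corrected activity change at or below -50% at 5 µM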
HIF-2a block: blocks HIF-2a reporter activity. 786-0 RCC cells HIF-2a reporter, luciferase luminescence, overnight. inhibition, % at 18.8 µM. 360,000 compounds, 0.72% hits. AID 624352;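 active means inhibition of the luminescence signal of 40% or more relative to plate controls, in a single-dose primary screen at 18.75 µM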
TWEAK-Fn14 inh: inhibitors of TWEAK-Fn14 interaction signaling. AID 1159606. inhibition, % at 10 µM. TWEAK-stimulated Fn14 reporter cells, luciferase luminescence, 8 h. 360,000 compounds, 2% hits; in the data active means inhibition above about 50%
CF NFkB inh: inhibitors of cystic fibrosis induced NF-kB | inhibition, % at 5 µM | 360,000 compounds, 0.86% hits | KKLEB NF-kB-GFP reporter, PAF-induced, GFP fluorescence overnight | AID 588850;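 active means at least 50% inhibition at 5 µM, scaled per plate between neutral and stimulator controls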;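 further: PAF is a Pseudomonas aeruginosa culture filtrate used as stimulus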
iPSC survival up: hiPSC single-cell survival enhancement; AID 602274; ATPlite luminescence; 100% = ROCK inhibitor wells, 0% = DMSO; 360,000 compounds, 0.044% hits; survival enhancement, % at 20 µM; in the data active means survival enhancement above about 18%;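 further: cells exposed to compounds for 16 hours before the ATP read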
Of the large screens only hits and unclear results are named; the others gave an inactive call. Hits are enriched below; roughly 2.3% of the tested compounds scored in any of these assays.

COc1ccc(-c2csc(NC(=O)C3CC(=O)N(c4ccc5c(c4)OCCO5)C3)n2)cc1 (configuration not stated)	TWEAK-Fn14 inh 85
CCOc1cc(CNc2ccc3c(c2)OCCO3)cc(Br)c1OCC(N)=O	TWEAK-Fn14 inh 88 (no result: LGR2 inh)
Cc1cccc(-c2cc3c(N=O)c4ccccc4c-3n[nH]2)c1	TWEAK-Fn14 inh 53.0
Cc1ccc(OCc2ccc(C(=O)NN)o2)c([N+](=O)[O-])c1	none
Cc1ccc(Cl)cc1N1CCN(C(=O)CSc2nnc3n2C(C)(C)Cc2ccccc2-3)CC1	TWEAK-Fn14 inh 95.9 (no result: LGR2 inh)
COc1ccc2c3c([nH]c2c1)[C@@H](CO)N(C(=O)c1ccccc1)CC31CN(C(=O)NC(C)C)C1	none (no result: KKLEB tox, HIF-2a block, TWEAK-Fn14 inh, CF NFkB inh, iPSC survival up)
Fc1cccc(Cc2c(-c3ccco3)nc3c4ccccc4ccn23)c1	TWEAK-Fn14 inh 51
O=C(Nc1ccc(F)cc1)Nc1ccc2c(c1)[C@H]1C[C@H](CC(=O)N3CCOCC3)O[C@@H](CO)[C@H]1O2	none (no result: KKLEB tox, HIF-2a block, TWEAK-Fn14 inh, CF NFkB inh, iPSC survival up)
O=C(CSc1nc2ccccc2o1)Nc1nc(-c2ccccc2)cs1	TWEAK-Fn14 inh 84.2
Cc1ccc(C2CN=NC23CCc2ccccc2C3=O)cc1 (configuration not stated)	TWEAK-Fn14 inh 55 (no result: LGR2 inh)
CC(C)(C)c1ccc(/C=C/C(=O)Nc2cccnc2)cc1	none
C[C@H](O)C#Cc1cnc2c(c1)C(=O)N([C@H](C)CO)C[C@@H](C)[C@H](CN(C)Cc1cccc(C(=O)O)c1)O2	none (no result: KKLEB tox, HIF-2a block, TWEAK-Fn14 inh, CF NFkB inh, iPSC survival up)
O=C(COC(=O)c1ccccc1-n1cnnn1)c1ccc(Br)cc1	TWEAK-Fn14 inh 72
COc1cc2sc3ccc(C#Cc4ccc(N)cc4)cc3c(=O)c2cc1OC	none
COc1cccc(-c2nn(C)c3sc(C(=O)N4CCOCC4)cc23)c1	none
CC(=O)c1c(C)[nH]c(C(=O)Nc2nc(C)cs2)c1C	TWEAK-Fn14 inh 94.0 (no result: LGR2 inh)
O=S(=O)(NC(=NC1CCCCC1)c1ccccc1F)c1ccccc1	TWEAK-Fn14 inh 63
C[C@@H]1CCCCO[C@H](CN(C)C(=O)c2ccncc2)[C@H](C)CN([C@H](C)CO)C(=O)c2cc(NC(=O)C3CCCCC3)ccc2O1	none (no result: KKLEB tox, HIF-2a block, TWEAK-Fn14 inh, CF NFkB inh, iPSC survival up)
O=C1N[C@@H](c2ccccc2)COC(=O)[C@@H](Cc2ccc(F)cc2)CC/C=C/C[C@H]1CC(=O)N(CCO)Cc1ccccc1	none
Cc1nc(N2[C@H](CO)[C@H](c3ccccc3)[C@H]2CNCC2CCCC2)sc1C	none (no result: KKLEB tox, HIF-2a block, TWEAK-Fn14 inh, CF NFkB inh, iPSC survival up)
CC(=O)Oc1ccc(/C=C2/CCc3ccccc3C2=O)cc1	LGR2 inh 55, TWEAK-Fn14 inh 88
CC(C)n1nc(C(=O)Oc2ccc(Cl)cc2)c2ccccc2c1=O	TWEAK-Fn14 inh 51.1
Cc1cc(C)cc(Oc2ccc(-c3nnc(-c4ccccc4)o3)cc2[N+](=O)[O-])c1	TWEAK-Fn14 inh 101 (no result: LGR2 inh)
C[C@H]1CN([C@@H](C)CO)C(=O)c2cccc(NC(=O)Nc3ccccc3)c2O[C@H]1CN(C)Cc1ccccc1	none (no result: KKLEB tox, HIF-2a block, TWEAK-Fn14 inh, CF NFkB inh, iPSC survival up)
COc1cc(OC)c(-c2c3cc(O)c(=O)cc-3oc3cc(O)c(O)cc23)cc1OC	TWEAK-Fn14 inh 62.0
COC(=O)c1ccc(/C=C/C(=O)OCC(=O)Nc2sccc2C(N)=O)cc1	TWEAK-Fn14 inh 68 (no result: LGR2 inh)
C[C@H](CO)N1C[C@H](C)[C@H](CN(C)CC2CCCCC2)Oc2cc(C3=CCCC3)ccc2S1(=O)=O	none (no result: KKLEB tox, HIF-2a block, TWEAK-Fn14 inh, CF NFkB inh, iPSC survival up)
O=C(CN1C(=O)c2ccccc2S1(=O)=O)c1ccc(F)c(F)c1	LGR2 inh 65, TWEAK-Fn14 inh 91
CC(C)c1onc(C(=O)N2CCN(C(c3ccccc3)c3ccccc3)CC2)c1[N+](=O)[O-]	CF NFkB inh 50.5
O=C(NCCCN1CCCCCC1)C1CC(=O)N(CCc2ccccc2)C1 (configuration not stated)	iPSC survival up 19.2 (no result: LGR2 inh)
Nc1nccnc1C(=O)OCC(=O)C12CC3CC(CC(C3)C1)C2	none
Cc1cccc(N2CCN(C(=O)C3CCN(c4ncnc5c4nc4n5CCCCC4)CC3)CC2C)c1 (configuration not stated)	TWEAK-Fn14 inh 51
O=C(/C=C/Sc1ccccc1)c1ccccc1	TWEAK-Fn14 inh 90
Cc1cc(Nc2cccc([N+](=O)[O-])c2)c2ccccc2n1	none
N#C[C@H]1[C@H](c2ccc(C3=CCCC3)cc2)[C@@H](CO)N1C(=O)NC1CCCC1	none (no result: KKLEB tox, HIF-2a block, TWEAK-Fn14 inh, CF NFkB inh, iPSC survival up)
O=C(C[C@H]1CC[C@@H]2[C@H](COC[C@@H](O)CN2S(=O)(=O)c2cccc(F)c2)O1)NCCCN1CCOCC1	none (no result: KKLEB tox, HIF-2a block, TWEAK-Fn14 inh, CF NFkB inh, iPSC survival up)
Cc1ccc(N=C2NC(=O)/C(=C/c3cccs3)S2)cc1C	CF NFkB inh 52
CC(C)CCCCCCNC(=S)Nc1ccc(S(=O)(=O)N2CCOCC2)cc1	LGR2 inh 51, TWEAK-Fn14 inh 54, CF NFkB inh 52
COc1ccc(CN(C)C[C@H]2OCCCC[C@@H](C)Oc3ccc(NC(=O)NC(C)C)cc3C(=O)N([C@@H](C)CO)C[C@H]2C)cc1	none (no result: KKLEB tox, HIF-2a block, TWEAK-Fn14 inh, CF NFkB inh, iPSC survival up)
COc1ccc(S(=O)(=O)N(CCCN2CCCC2=O)Cc2cc3cc(C)c(C)cc3[nH]c2=O)cc1	TWEAK-Fn14 inh 94 (no result: LGR2 inh)
O=[N+]([O-])c1ccc(N=NN(CCO)CCO)cc1	none
Cc1nn(CCc2nn[nH]n2)c2nc(-c3ccc(C4CCCCC4)cc3)cc(C(F)(F)F)c12	KKLEB tox -57, CF NFkB inh 76
Cc1ccsc1C(=O)OCC(=O)Nc1sccc1C(N)=O	iPSC survival up 20 (no result: LGR2 inh)
CCC(C)(C)NC(=O)C(c1ccc(C)cc1)N(Cc1cccs1)C(=O)c1ccc2c(c1)OCCO2 (configuration not stated)	TWEAK-Fn14 inh 88 (no result: LGR2 inh)
COCC(=O)N(C)C[C@H]1Oc2ncc(-c3ccccc3F)cc2C(=O)N([C@@H](C)CO)C[C@@H]1C	none (no result: KKLEB tox, HIF-2a block, TWEAK-Fn14 inh, CF NFkB inh, iPSC survival up)
Oc1ccc(Br)cc1-c1ccn[nH]1	none
Oc1[nH]c2ccccc2c1N=Nc1nc2ccccc2s1	none (no result: LGR2 inh)
Cc1ccccc1S(=O)(=O)N1CCCCN2[C@H](CO)[C@@H](c3ccc(-c4cncnc4)cc3)[C@@H]2C1	none (no result: KKLEB tox, HIF-2a block, TWEAK-Fn14 inh, CF NFkB inh, iPSC survival up)
Cc1ccc(-c2noc(-c3cccs3)n2)cc1	LGR2 inh 70
CCCCCn1c(=O)[nH]c2cc(C(=O)NC3CCN(Cc4ccccc4)CC3)ccc2c1=O	none
COCCNc1nc(NCc2ccc(NC(C)=O)cc2)c2sc(-c3ccccc3)cc2n1	KKLEB tox -53.7
COCC(=O)Nc1ccc2c(c1)OC[C@H](C)N(Cc1cccc(F)c1)C[C@@H](C)[C@@H](OC)CN(C)C2=O	none (no result: KKLEB tox, HIF-2a block, TWEAK-Fn14 inh, CF NFkB inh, iPSC survival up)
CCC(=O)c1ccc(N2CCN(C(=O)c3ccc(F)cc3)CC2)c(F)c1	none
O=C1N(c2ccccc2)C[C@@H]2C[C@@H](c3cc4ccccc4o3)N3CCC[C@@]123	LGR2 inh 90, KKLEB tox -66, TWEAK-Fn14 inh 84, CF NFkB inh 87
CC1OC(Nc2cccc3ccccc23)C(O)C(O)C1O (configuration not stated)	TWEAK-Fn14 inh 92 (no result: LGR2 inh)
C[C@H](NS(=O)(=O)c1ccc(Cl)cc1)C(=O)OCC(=O)NC(=O)Nc1ccc2c(c1)OCCO2	TWEAK-Fn14 inh 64
CCOC(=O)c1c(NC(=O)CSc2nnc(-c3c[nH]c4ccccc34)n2C)sc2c1CCCC2	TWEAK-Fn14 inh 56
